# Reference: PubChem BioAssay (NCATS)
# “And” between values parts separate entries of the source, which are not always exact repeats. Identical values can stand only once. Results filed as inconclusive are left out. A call without a number means that no potency is given here. The source made the active and inactive calls. Unless noted, calls come from the whole dose curve; as a rule, active = well fitted curve in the direction sought with a large enough effect; inconclusive = small, poorly fitted or top-dose-only effect, or another doubt; inactive = no such curve, though single readings can be large; an effect the other way counts as inactive or inconclusive.
# Experiments:
# [1] = P-glycoprotein substrates identified in KB-8-5-11 adenocarcinoma cell line, qHTS therapeutic library screen (AID 1346987); note: nearly all actives have a fitted effect of over 65% in size; note: potency is the fitted concentration of half-maximal effect
# Procedure, shortened: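 In this qHTS, P-gp-rich KB-8-5-11 cells received library compounds across a concentration range. Viability was quantified by luminescence after 72 h at 37 degree C.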
# [2] = NS1 protein of Zika virus - qHTS assay to identify small molecule inhibitors in human HEK 293 cells (AID 1347053); note: series mostly up to about 46 µM; nearly all actives have a fitted effect of over 55% in size
# Procedure, shortened: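 Read-out is a two-antibody TR-FRET for ZIKV NS1, normalized between uninfected cells and infected cells. Compound added 1 h before MR766 infection at MOI 0.5; human HEK 293 cells incubated 24 h, 37 C.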
# [3] = qHTS of pediatric cancer cell lines to identify multiple opportunities for drug repurposing: Primary screen for TC32 cells (AID 1347089); note: nearly all actives have a fitted effect of over 60% in size
# Procedure, shortened: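 Luminescent CellTiter-Glo read-out of metabolically active TC32 cells after 48 h compound exposure. Primary: MIPE 11-point, 0.78 nM–46 µM; NPC 8-point, 0.59 nM–46 µM. Confirmatory: 11-point dilutions.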
# [4] = qHTS of pediatric cancer cell lines to identify multiple opportunities for drug repurposing: Primary screen for DAOY cells (AID 1347090); note: series mostly up to about 46 µM; nearly all actives have a fitted effect of over 55% in size
# Procedure, shortened: (§1)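 Cell viability, CellTiter-Glo luminescence; 500-1,000 cells/well, 8- or 11-point titration, 48 h compound exposure at 37 degrees C, 5% CO2. Controls: DMSO neutral, bortezomib 2.3 µM final as positive.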
# [5] = qHTS of pediatric cancer cell lines to identify multiple opportunities for drug repurposing: Primary screen for SJ-GBM2 cells (AID 1347091); note: potency is the fitted concentration of half-maximal effect
# Procedure, shortened: as §1
# [6] = qHTS of pediatric cancer cell lines to identify multiple opportunities for drug repurposing: Primary screen for A673 cells (AID 1347092); note: nearly all actives have a fitted effect of over 45% in size
# Procedure, shortened: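 A673 cells (500-1,000 cells/well in growth media) were pre-incubated 5 h at 37 degrees C, then exposed to compounds for 48 h. Viability was read as CellTiter-Glo luminescence; concentration-response curves came directly from the primary screen.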
# [7] = qHTS of pediatric cancer cell lines to identify multiple opportunities for drug repurposing: Primary screen for SK-N-MC cells (AID 1347093); note: potency is the fitted concentration of half-maximal effect
# Procedure, shortened: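 Metabolically active cells were quantified by ATP-dependent luminescence (CellTiter-Glo, 15 min at room temperature) following 48 h treatment. Cells had been plated at 500-1,000 per well and settled for 5 h beforehand.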
# [8] = qHTS of pediatric cancer cell lines to identify multiple opportunities for drug repurposing: Primary screen for BT-37 cells (AID 1347094); note: potency is the fitted concentration of half-maximal effect
# Procedure, shortened: (§2)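 Following a 5-hour attachment period, cells at 500-1,000/well received compounds and were cultured for 48 hours. CellTiter-Glo was added and luminescence read to estimate viable, metabolically active cells.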
# [9] = qHTS of pediatric cancer cell lines to identify multiple opportunities for drug repurposing: Primary screen for NB-EBc1 cells (AID 1347095)
# Procedure, shortened: as §2
# [10] = qHTS of pediatric cancer cell lines to identify multiple opportunities for drug repurposing: Primary screen for U-2 OS cells (AID 1347096); note: nearly all actives have a fitted effect of over 50% in size
# Procedure, shortened: (§3)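 Cells (500-1,000/well) rested 5 h, then received compounds for 48 h; metabolically active cells were measured by CellTiter-Glo luminescence. Final concentrations spanned up to 46 µM (MIPE, 11-point) or 0.59 nM-46 µM (NPC, 8-point) in primary screens, 11-point in follow-ups.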
# [11] = qHTS of pediatric cancer cell lines to identify multiple opportunities for drug repurposing: Primary screen for Saos-2 cells (AID 1347097); note: nearly all actives have a fitted effect of over 40% in size
# Procedure, shortened: as §2
# [12] = qHTS of pediatric cancer cell lines to identify multiple opportunities for drug repurposing: Primary screen for SK-N-SH cells (AID 1347098); note: nearly all actives have a fitted effect of over 65% in size; note: potency is the fitted concentration of half-maximal effect
# Procedure, shortened: as §3
# [13] = Natriuretic polypeptide receptor (hNpr1) antagonism - Pilot counterscreen GloSensor control cell line (AID 1347045; calls by dose curve; note: series mostly up to about 38 µM)
# Procedure, shortened: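 HEK293 cGMP-sensor cells; 2% GloSensor reagent 2 h RT; LOPAC compounds in 1:5 titrations 30-50 min; 50 uM SNP 20 min; luminescence pre-read and post-read.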
# [14] = target: Atrial natriuretic peptide receptor 2 (Homo sapiens) (UniProt P20594); assay: Natriuretic polypeptide receptor (hNpr2) antagonism - Pilot subtype selectivity assay (AID 1347050; calls by dose curve)
# Atrial natriuretic peptide receptor 2 (Homo sapiens), sequence (P20594 whole entry, looked up): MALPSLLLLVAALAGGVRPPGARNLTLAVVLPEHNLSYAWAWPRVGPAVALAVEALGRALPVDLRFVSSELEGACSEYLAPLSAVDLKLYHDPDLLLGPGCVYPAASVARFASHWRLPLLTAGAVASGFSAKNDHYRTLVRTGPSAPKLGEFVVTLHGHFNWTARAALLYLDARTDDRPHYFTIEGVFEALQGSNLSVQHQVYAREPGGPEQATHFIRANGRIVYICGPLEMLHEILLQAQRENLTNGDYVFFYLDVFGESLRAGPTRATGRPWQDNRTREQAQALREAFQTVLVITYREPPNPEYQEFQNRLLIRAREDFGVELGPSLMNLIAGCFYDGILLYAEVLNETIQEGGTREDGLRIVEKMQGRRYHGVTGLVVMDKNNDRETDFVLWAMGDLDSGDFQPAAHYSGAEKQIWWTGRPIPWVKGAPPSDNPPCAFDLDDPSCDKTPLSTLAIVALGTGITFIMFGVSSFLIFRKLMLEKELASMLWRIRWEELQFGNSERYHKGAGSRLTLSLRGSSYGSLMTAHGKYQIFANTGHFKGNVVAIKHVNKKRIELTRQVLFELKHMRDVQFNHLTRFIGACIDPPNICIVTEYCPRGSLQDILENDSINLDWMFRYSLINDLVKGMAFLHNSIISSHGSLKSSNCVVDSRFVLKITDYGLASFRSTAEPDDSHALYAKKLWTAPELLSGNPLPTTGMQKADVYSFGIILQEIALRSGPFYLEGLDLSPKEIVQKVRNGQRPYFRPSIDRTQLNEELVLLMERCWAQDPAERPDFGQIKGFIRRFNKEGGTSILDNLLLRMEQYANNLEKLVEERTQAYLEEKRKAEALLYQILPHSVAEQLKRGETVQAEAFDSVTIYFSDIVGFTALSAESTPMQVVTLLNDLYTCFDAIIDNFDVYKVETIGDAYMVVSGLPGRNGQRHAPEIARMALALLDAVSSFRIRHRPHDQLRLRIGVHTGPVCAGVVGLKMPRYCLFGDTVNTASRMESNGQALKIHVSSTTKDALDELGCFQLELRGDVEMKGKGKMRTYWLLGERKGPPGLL
# Procedure, shortened: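 Antagonist mode: compounds (LOPAC1280, seven 1:5 dilutions) added 30 min before 1 nM hNppC stimulation of hNpr2-HEK293 cGMP-sensor cells; luminescence read before and 20 min after agonist at ambient temperature.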
# [15] = target: T1, Tyrosine-protein phosphatase non-receptor type substrate 1 (Homo sapiens) + Leukocyte surface antigen CD47 (Homo sapiens) (UniProt P78324+Q08722); assay: CD47-SIRPalpha protein protein interaction - LANCE assay qHTS validation (AID 1347057; active = well fitted curve in the direction sought with a large enough effect in the signal ratio, with a control signal flat, not every such curve was filed as active; the % refers to the signal ratio; note: series mostly up to about 38 µM)
# T1 sequence (P78324 whole entry, looked up, the tested form may be a part): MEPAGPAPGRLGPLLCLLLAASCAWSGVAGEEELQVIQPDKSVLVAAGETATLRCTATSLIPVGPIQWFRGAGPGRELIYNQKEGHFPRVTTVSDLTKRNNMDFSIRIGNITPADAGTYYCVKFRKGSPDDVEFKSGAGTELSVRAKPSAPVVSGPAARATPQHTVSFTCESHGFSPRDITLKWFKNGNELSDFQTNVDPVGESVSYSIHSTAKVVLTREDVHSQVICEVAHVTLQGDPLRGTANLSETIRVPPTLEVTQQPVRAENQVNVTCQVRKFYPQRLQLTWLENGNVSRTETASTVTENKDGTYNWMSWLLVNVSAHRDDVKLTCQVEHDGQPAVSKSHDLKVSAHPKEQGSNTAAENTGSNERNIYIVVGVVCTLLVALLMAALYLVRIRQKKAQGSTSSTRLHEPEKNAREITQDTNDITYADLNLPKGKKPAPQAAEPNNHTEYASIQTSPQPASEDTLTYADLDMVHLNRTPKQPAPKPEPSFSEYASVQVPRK
# T1 sequence (Q08722 whole entry, looked up, the tested form may be a part): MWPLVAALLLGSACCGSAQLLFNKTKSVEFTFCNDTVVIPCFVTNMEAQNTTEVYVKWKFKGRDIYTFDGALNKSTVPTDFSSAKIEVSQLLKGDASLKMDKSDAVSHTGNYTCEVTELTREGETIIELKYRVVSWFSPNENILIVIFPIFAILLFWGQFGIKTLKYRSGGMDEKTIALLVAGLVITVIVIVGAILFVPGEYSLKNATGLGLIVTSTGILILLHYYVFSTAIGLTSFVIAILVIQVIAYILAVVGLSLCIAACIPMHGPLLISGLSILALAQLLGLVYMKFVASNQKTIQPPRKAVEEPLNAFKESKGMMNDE
# Procedure, shortened: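 Inhibition of soluble CD47/SIRPalpha ectodomain association by titrated compounds, measured as 665/615 nm time-resolved FRET ratio after sequential 30 min room-temperature incubations.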
# [16] = target: T1, Tyrosine-protein phosphatase non-receptor type substrate 1 (Homo sapiens) + Leukocyte surface antigen CD47 (Homo sapiens); assay: CD47-SIRPalpha protein protein interaction - HTRF assay qHTS validation (AID 1347058; active = well fitted curve in the direction sought with a large enough effect in the signal ratio, not every such curve was filed as active; the % refers to the signal ratio; note: series mostly up to about 38 µM)
# Procedure, shortened: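 Soluble extracellular domains (6His-CD47, Avi-tag-biotinylated SIRPalpha) in PBS pH 7.4 with 0.05% IGEPAL CA-630. Compounds were preincubated 30 min at RT with CD47 and anti-His-Eu, then SIRPalpha and SAV-XL665 were added. TR-FRET 665/615 ratio.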
# [17] = target: Parathyroid hormone/parathyroid hormone-related peptide receptor (Homo sapiens) (UniProt Q03431); assay: qHTS for PTHR1 Agonists: Optimization Screen against the NCGC LOPAC library (AID 1347079);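 note: GloSensor cAMP luminescence in HEK-293 GP2 cells expressing human PTHR1 with IBMX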
# Parathyroid hormone/parathyroid hormone-related peptide receptor (Homo sapiens), sequence (Q03431 whole entry, looked up): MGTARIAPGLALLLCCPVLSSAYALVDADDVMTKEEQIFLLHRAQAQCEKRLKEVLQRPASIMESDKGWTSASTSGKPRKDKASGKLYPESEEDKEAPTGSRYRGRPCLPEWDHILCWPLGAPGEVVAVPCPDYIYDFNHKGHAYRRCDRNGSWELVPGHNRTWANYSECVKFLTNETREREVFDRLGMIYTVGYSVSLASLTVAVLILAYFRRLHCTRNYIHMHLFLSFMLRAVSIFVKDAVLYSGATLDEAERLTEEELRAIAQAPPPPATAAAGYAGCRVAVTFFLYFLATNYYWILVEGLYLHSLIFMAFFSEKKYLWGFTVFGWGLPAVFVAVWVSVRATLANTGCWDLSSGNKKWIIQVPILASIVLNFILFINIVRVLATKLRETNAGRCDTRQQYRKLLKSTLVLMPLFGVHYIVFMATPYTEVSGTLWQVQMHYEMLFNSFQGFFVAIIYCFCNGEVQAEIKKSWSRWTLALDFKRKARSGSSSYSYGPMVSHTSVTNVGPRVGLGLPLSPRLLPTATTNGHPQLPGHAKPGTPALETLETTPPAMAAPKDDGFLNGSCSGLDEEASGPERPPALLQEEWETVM
# Procedure, shortened: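 Signal increase flags agonism. GP2 cells, derived from HEK-293, express human PTHR1 and a GloSensor cAMP construct.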
SMILES,Potency [1],Potency [2],Potency [3],Potency [4],Potency [5],Potency [6],Potency [7],Potency [8],Potency [9],Potency [10],Potency [11],Potency [12],Potency [13],Potency [14],outcome [15],outcome [16],outcome [17]
Cc1ncc([N+](=O)[O-])n1CCO,inactive,inactive,inactive,inactive,inactive,inactive,inactive,inactive,inactive,inactive,inactive,inactive,,,,,
O=P(O)(O)C(O)(Cc1cccnc1)P(=O)(O)O,inactive,inactive,inactive,inactive,inactive,inactive,inactive,inactive,inactive,inactive,inactive,inactive,,,,,
CCOC(=O)c1ccc(OC(=O)CCCCCN=C(N)N)cc1,inactive,inactive,inactive,inactive,inactive,inactive,inactive,inactive,inactive,inactive,inactive,inactive,,,,,
Cc1cccc(Nc2ccncc2S(=O)(=O)NC(=O)NC(C)C)c1,inactive,inactive,inactive,inactive,inactive,inactive,inactive,inactive,inactive,inactive,inactive,inactive,,,,,
COc1ccccc1OCC(O)COC(N)=O (configuration not stated),inactive,inactive,inactive,inactive,inactive,inactive,inactive,inactive,inactive,inactive,inactive,inactive,,,,,
N[C@@H](C(=O)N[C@@H]1C(=O)N2C(C(=O)O)=C(Cl)CS[C@H]12)c1ccccc1,inactive,inactive,inactive,inactive,inactive,inactive,inactive,inactive,inactive,inactive,inactive,inactive,,,,,
O=C(O)C1CCCN(CCC=C(c2ccccc2)c2ccccc2)C1 (configuration not stated),inactive,inactive,inactive,inactive,inactive,,,inactive,inactive,inactive,inactive,,inactive,inactive,inactive,inactive,inactive
C#CCN[C@@H]1CCc2ccccc21,inactive,inactive,inactive,inactive,inactive,inactive,inactive,inactive,inactive,inactive,inactive,inactive,,,,,
COc1cc2ncnc(Nc3cccc(Cl)c3)c2cc1OC,8.33 µM (active) and 16.4 µM (active),inactive,inactive,,,,,21700 nM (active),,,,8570 nM (active),inactive,inactive,inactive,,
Nc1nc(N)c2nc(CNc3ccc(C(=O)NC(CCC(=O)O)C(=O)O)cc3)cnc2n1 (configuration not stated),37.2 nM (active),inactive,,inactive,83.3 nM (active),,16.6 nM (active),48.5 nM (active),,inactive,inactive,,inactive,inactive,inactive,,inactive
CCN(CC)CC#CCOC(=O)C(O)(c1ccccc1)C1CCCCC1 (configuration not stated),inactive,inactive,inactive,inactive,,inactive,inactive,inactive,inactive,inactive,inactive,inactive,,inactive,,,inactive
NC(=O)N1c2ccccc2CC(=O)c2ccccc21,inactive,inactive,inactive,inactive,inactive,inactive,inactive,inactive,inactive,inactive,inactive,inactive,,,,,
CS(=O)(=O)c1ccc([C@@H](O)[C@@H](CO)NC(=O)C(Cl)Cl)cc1,inactive,inactive,inactive,inactive,inactive,inactive,inactive,inactive,inactive,inactive,inactive,inactive,,,,,
CC(N)C12CC3CC(CC(C3)C1)C2 (configuration not stated),inactive,inactive,inactive,inactive,inactive,inactive,inactive,inactive,inactive,inactive,inactive,inactive,,,,,
CCC(=O)O[C@]1(C(=O)CCl)[C@@H](C)C[C@H]2[C@@H]3CCC4=CC(=O)C=C[C@]4(C)[C@@]3(F)[C@@H](O)C[C@@]21C,inactive,inactive,inactive,inactive,inactive,inactive,26.6 µM (active) and 20.9 µM (active),inactive,inactive,inactive,inactive,inactive,,,,,
CCCOc1ccc(C(=O)OCCN(CC)CC)cc1N,inactive,inactive,inactive,inactive,inactive,inactive,inactive,inactive,inactive,inactive,inactive,inactive,,,,,
N[C@@H](Cc1ccc(O)c(O)c1)C(=O)O,inactive,inactive,inactive,inactive,inactive,,18700 nM (active),inactive,inactive,inactive,inactive,inactive,inactive,inactive,inactive,inactive,inactive
